Screening data: PubChem BioAssay, National Center for Advancing Translational Sciences (NCATS)
Most compounds without a hit are left out; they make up all but 19% or so of the library.
TDP1 cell CPT = qHTS for Inhibitors of human tyrosyl-DNA phosphodiesterase 1 (TDP1): qHTS in cells in presence of CPT. chicken DT40 Tdp1-/-;hTDP1 cells + 20 nM CPT, ATP luminescence, 48 h. Potency, µM (doses to about 46.2 µM), for the others: at the top dose activity change, negative = growth inhibition, usual class: inhibitors. actives 12% (n = 420,000). AID 686979, 2013; also: nearly all actives have a fitted effect of over 55% in size
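Cell growth measured by CellTiter-Glo luminescence after a minimum 48 h, 37 C compound exposure with 20 nM CPT in Tdp1-knockout DT40 cells stably expressing hTDP1, seeded 400/well; qHTS titration format.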
TDP1 cell noCPT = qHTS for Inhibitors of human tyrosyl-DNA phosphodiesterase 1 (TDP1): qHTS in cells in absence of CPT | DT40 Tdp1-/- hTDP1 cells, no CPT, ATP luminescence, 48 h | actives 15% (n = 420,000) | Potency, µM (titrated, usually from 46.2 µM), without a hit: at the highest dose activity change, negative = growth inhibition, most hits filed as inhibitors; also: nearly all actives have a fitted effect of over 55% in size
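A cellular qHTS used chicken DT40 cells lacking endogenous Tdp1 but carrying stably transfected human TDP1. Compounds were applied without camptothecin, and cell growth kinetics were judged by ATP-dependent luminescence after ≥48 hr.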
HT1080NT lethal = qHTS for induction of synthetic lethality in tumor cells producing 2HG: qHTS for the HT-1080-NT fibrosarcoma cell line; HT-1080-NT fibrosarcoma viability, CellTiter-Glo ATP luminescence, 48 h; Potency, µM (series often up to 46.1 µM), for the others: top-dose activity, negative = less viability, actives largely listed as cytotoxic; actives 1.6% (n = 360,000);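 also: NT is the 2HG producing partner of a matched IDH1 knockdown line; 0% = DMSO-treated cells and -100% = media-only wells without cells; nearly all actives have a fitted effect of over 55% in size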
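HT-1080-NT; 750 cells/well; 5% FBS RPMI; 48 h compound, 37 degrees C; CellTiter-Glo luminescence; curve fitting and curve-class assignment.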
KB-V1 MDR tox = qHTS assay for MDR1-selective chemotherapeutics: Primary screen using the drug-selected MDR subline cells KB-V1; KB-V1 MDR cells viability, CellTiter-Glo, 72 h; Potency, µM (titrated, usually from 46.1 µM), hits mostly cytotoxic; actives 3.4% (n = 400,000); also: nearly all actives have a fitted effect of over 60% in size
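Cells of the MDR subline KB-V1 are plated, dosed with compound at multiple concentrations, and incubated 72 h at 37 degrees C; CellTiter-Glo is then added and luminescence read after 10 min.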
KB-3-1 tox = qHTS assay for MDR1-selective chemotherapeutics: Primary screen using the parental adenocarcinoma cell KB-3-1; AID 1347075, 2019; KB-3-1 viability, CellTiter-Glo ATP luminescence, 72 h; Potency, µM (titrated, usually from 46.1 µM), actives largely listed as cytotoxic; actives 1.4% (n = 400,000); also: nearly all actives have a fitted effect of over 60% in size
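Cytotoxicity in the drug-sensitive parental line KB-3-1 was scored as loss of CellTiter-Glo luminescence following 72 h incubation with compound. Values come from curve fitting of normalized concentration-response data.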
HT1080 IDH1KD tx = qHTS for induction of synthetic lethality in tumor cells producing 2HG: qHTS for the HT-1080-IDH1KD cell line; actives 2% (n = 360,000); HT-1080 IDH1 knockdown viability, ATP luminescence, 48 h; Potency, µM (top dose mostly 46.1 µM), for the others: at the highest dose activity, negative = toxicity, usual class: cytotoxic;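 also: 0% = DMSO wells and -100% = cell-free medium wells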
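In this qHTS, HT-1080 cells depleted of IDH1 are exposed for 48 h at 37 °C to compound titrations. Toxicity is scored from CellTiter-Glo luminescence, with DMSO as full viability and medium alone as none.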
* hit, by the source's call; i = inactive; ? = inconclusive; . = no result given; [ ] = remark or other dose. Calls follow the shape of the dose curve; as a rule, active = well fitted curve in the direction sought with a large enough effect; inconclusive = small, poorly fitted or top-dose-only effect, or another doubt; inactive = no such curve, though single readings can be large; an effect the other way counts as inactive or inconclusive. Unless noted, % is scaled to controls: 0 for no effect and ±100 for the full control effect; potency is read from the fitted curve at half-maximal effect.

SMILES	TDP1 cell CPT	TDP1 cell noCPT	HT1080NT lethal	KB-V1 MDR tox	KB-3-1 tox	HT1080 IDH1KD tx
O=C(c1cc2nc(-c3ccccc3)cc(-c3ccccc3)n2n1)N1CCN(C(=O)c2ccco2)CC1	23.1µM*	14.6µM*	-28.9%	20.6µM*	?	-26.2%
Cc1nn(C(C)(C)C)c(OC(=O)c2ccc3c(c2)OCO3)c1Sc1ccccc1	?	-24.9%	-23.2%	i	i	?
O=C(NCCNC(=O)c1cc(OCC(F)(F)F)ccc1OCC(F)(F)F)Nc1ccc(Cl)cc1	-18.0%	7.4%	4.4%	i	i	-2.7%
O=C(COC(=O)CCCN1C(=O)c2cccc3cccc(c23)C1=O)Nc1ccc(Cl)cc1	12.8%	1.8%	4.2%	i	i	8.1%
Cn1nnnc1Sc1ncnc2scc(-c3ccccc3Br)c12	.	.	.	i	i	.
CCc1noc(C)c1C(=O)OCC(=O)Nc1nc(-c2ccc(F)c(F)c2)cs1	?	14.6µM*	-12.6%	2.91µM*	i	2.1%
Cn1cccc1C1C=C(c2ccc(C(C)(C)C)cc2)Nc2ncnn21 (stereo not given)	?	23.1µM*	-3.1%	16.4µM*	?	-9.9%
COc1ccc(C(CNC(=O)C(=O)NC2CCCCC2)N2CCN(C)CC2)cc1 (stereo not given)	-26.0%	-6.5%	-1.1%	i	i	2.4%
COc1cc([N+](=O)[O-])cc(/C=N/NC(=O)c2cncc(Br)c2)c1O	4.61µM*	18.4µM*	-2.7%	?	?	-4.3%
CCN(CC)CCSc1nnc2c3ccccc3n(Cc3ccccc3)c2n1	23.1µM*	16.4µM*	?	i	?	?
Cc1cccc(OCCCC(=O)NC(C)C)c1	-5.9%	23.1µM*	0.6%	i	i	-2.7%
Cc1ccccc1CNC(=O)c1oc2c(c1C)-c1nn(Cc3ccc(Cl)cc3)cc1CC2	?	16.4µM*	.	.	.	.
O=C(CN1C(=O)NC2(CCOc3ccccc32)C1=O)NCCc1ccc(F)cc1 (stereo not given)	-11.3%	14.2%	2.0%[9.24 µM]	i	i	-0.8%
CCn1ncc(CN2CCN(Cc3cccc(OC)c3)C(CCO)C2)c1C (stereo not given)	-7.3%	-1.9%	13.9%	i	i	1.5%
COc1ccc(Nc2nc(-c3cccs3)cs2)c(OC)c1	-15.7%	-1.1%	-3.6%	i	i	-4.0%
CC(=O)c1cc(-c2ccc(F)cc2)n(CCC(=O)Nc2nc3c(C)cccc3s2)c1C	?	13µM*	.	i	i	.
COc1ccc2c(c1)CCC1C2=NN(/C(C)=C\C(C)=O)C1c1ccc(F)cc1 (stereo not given)	18.4µM*	?	0.0%	i	i	-0.8%
CCOc1ccc(NCc2nc3ccccc3n2CCOc2ccccc2)cc1	?	?	-14.1%	?	?	?
CC1Cc2ccccc2N1C(=O)COc1nc2ccccc2nc1N1CCOCC1 (stereo not given)	7.31µM*	9.2µM*	6.2%	?	i	11.6%
C[N+]1(C)CCC(=C(c2ccccc2)c2ccccc2)CC1	?	-24.2%	16.4%	i	i	-6.9%
CCNC(=O)C1(C)CCN(C(=O)c2ccccc2OC(F)(F)F)C1 (stereo not given)	-9.3%	1.1%	21.0%	i	i	21.3%
CCn1cc2nc(SCc3cccc(Cl)c3)n(Cc3ccc(C)cc3)c(=O)c2n1	20.6µM*	23.1µM*	.	i	i	.
NC(N)=N/N=C/c1cccc(Cl)c1Cl	?	?	23.1µM*	?	?	20.6µM*
COC(=O)c1sc(N2C(=O)c3oc4ccccc4c(=O)c3C2c2cccs2)nc1C (stereo not given)	18.4µM*	16.4µM*	6.9%	?	18.4µM*	8.9%
CC(C)[C@H](NC(=O)NC1CCN(Cc2ccccc2)CC1)C(=O)O	-15.0%	-16.4%	-2.7%	i	i	11.6%
SMILES	TDP1 cell CPT	TDP1 cell noCPT	HT1080NT lethal	KB-V1 MDR tox	KB-3-1 tox	HT1080 IDH1KD tx
Nc1cn(C2OC(CO)C(O)C2O)c(=O)[nH]c1=O (stereo not given)	-4.3%	-0.1%	2.3%	i	i	-0.4%
NC(=O)CNC(=O)[C@@H]1CC2(CC(c3ccc(Cl)cc3)=NO2)CN1C(=O)c1ccc(Br)cc1 (stereo not given in full)	-0.5%	3.8%	-23.2%	i	i	-2.1%
Cc1ccc(-c2nc(CSCC(=O)N3CCN(c4ccccn4)CC3)c(C)o2)cc1	18.4µM*	20.6µM*	-20.8%	?	?	-10.2%
COCc1c(C(=O)Nc2nnc(C3CC3)s2)oc2ccccc12	?	11.6µM*	-0.8%	i	?	0.4%
Cc1ccsc1/C=N/NC(=O)CC(=O)NCC(C)C	-17.5%	-19.5%	13.5%	i	i	3.4%
CC1CCN(CC(=O)Nc2ccc(S(=O)(=O)NC3CC3)cc2)CC1	-13.5%	-27.5%	28.8%	i	i	-1.4%
CC(=O)c1cccc(Nc2nc(-c3sc(N)nc3C)cs2)c1	11.6µM*	16.4µM*	-2.7%	i	i	-1.8%
C#CCOc1ccc(/C=C2/C(=O)ON=C2C)cc1Cl	?	18.4µM*	-1.6%	i	i	-10.6%
Cc1ccc(C)c(N2CCN(C(=O)CC3Sc4ccccc4NC3=O)CC2)c1 (stereo not given)	18.4µM*	16.4µM*	?	16.4µM*	?	?
Cn1c(-c2cccc([N+](=O)[O-])c2)cnc1NCc1cccc([N+](=O)[O-])c1	?	?	-18.3%	?	i	-1.0%
CN(C)c1nc(/C=C(\C#N)C(N)=O)c(Cl)n1-c1ccc(F)cc1	16.4µM*	20.6µM*	9.6%	i	?	2.2%
COc1ccc(S(=O)(=O)N(Cc2nc(-c3ccccc3)no2)C2CCCCC2)cc1	16.4µM*	9.2µM*	.	.	.	.
Nc1nc(-c2ccccc2)c(C(=O)Nc2ccccc2)s1	-9.3%	?	-6.8%	i	i	-6.3%
COC1=CC(=O)OC(c2cccc(C(F)(F)F)c2)C1 (stereo not given)	6.6%	14.3%	-10.4%	i	i	-10.2%
